Data as given in PubChem BioAssay AID720700 (The Scripps Research Institute Molecular Screening Center, 2013).
Hit rate of the full screen: of about 370,000 compounds, about 3,100 (0.84%) were called active. The list comes from a sample in which actives are over-represented; it also holds similar structures and randomly drawn compounds. Unmarked numbers belong to inactive results. Cut-off read from the data, not from the text of the source: active = inhibition above about 9.5%; inactive = the rest.

These molecules were tested against 1-phosphatidylinositol 4,5-bisphosphate phosphodiesterase gamma-1 (Homo sapiens) (UniProt P19174) (assay: PLC-gamma1 enzyme inhibitors, primary screen, biochemical, fluorescence, purified enzyme (AID 720700)). Conditions: purified PLC-gamma1, fluorogenic substrate, at 12.2 µM, hits give high values.
1-phosphatidylinositol 4,5-bisphosphate phosphodiesterase gamma-1 (Homo sapiens), sequence (P19174 whole entry, looked up): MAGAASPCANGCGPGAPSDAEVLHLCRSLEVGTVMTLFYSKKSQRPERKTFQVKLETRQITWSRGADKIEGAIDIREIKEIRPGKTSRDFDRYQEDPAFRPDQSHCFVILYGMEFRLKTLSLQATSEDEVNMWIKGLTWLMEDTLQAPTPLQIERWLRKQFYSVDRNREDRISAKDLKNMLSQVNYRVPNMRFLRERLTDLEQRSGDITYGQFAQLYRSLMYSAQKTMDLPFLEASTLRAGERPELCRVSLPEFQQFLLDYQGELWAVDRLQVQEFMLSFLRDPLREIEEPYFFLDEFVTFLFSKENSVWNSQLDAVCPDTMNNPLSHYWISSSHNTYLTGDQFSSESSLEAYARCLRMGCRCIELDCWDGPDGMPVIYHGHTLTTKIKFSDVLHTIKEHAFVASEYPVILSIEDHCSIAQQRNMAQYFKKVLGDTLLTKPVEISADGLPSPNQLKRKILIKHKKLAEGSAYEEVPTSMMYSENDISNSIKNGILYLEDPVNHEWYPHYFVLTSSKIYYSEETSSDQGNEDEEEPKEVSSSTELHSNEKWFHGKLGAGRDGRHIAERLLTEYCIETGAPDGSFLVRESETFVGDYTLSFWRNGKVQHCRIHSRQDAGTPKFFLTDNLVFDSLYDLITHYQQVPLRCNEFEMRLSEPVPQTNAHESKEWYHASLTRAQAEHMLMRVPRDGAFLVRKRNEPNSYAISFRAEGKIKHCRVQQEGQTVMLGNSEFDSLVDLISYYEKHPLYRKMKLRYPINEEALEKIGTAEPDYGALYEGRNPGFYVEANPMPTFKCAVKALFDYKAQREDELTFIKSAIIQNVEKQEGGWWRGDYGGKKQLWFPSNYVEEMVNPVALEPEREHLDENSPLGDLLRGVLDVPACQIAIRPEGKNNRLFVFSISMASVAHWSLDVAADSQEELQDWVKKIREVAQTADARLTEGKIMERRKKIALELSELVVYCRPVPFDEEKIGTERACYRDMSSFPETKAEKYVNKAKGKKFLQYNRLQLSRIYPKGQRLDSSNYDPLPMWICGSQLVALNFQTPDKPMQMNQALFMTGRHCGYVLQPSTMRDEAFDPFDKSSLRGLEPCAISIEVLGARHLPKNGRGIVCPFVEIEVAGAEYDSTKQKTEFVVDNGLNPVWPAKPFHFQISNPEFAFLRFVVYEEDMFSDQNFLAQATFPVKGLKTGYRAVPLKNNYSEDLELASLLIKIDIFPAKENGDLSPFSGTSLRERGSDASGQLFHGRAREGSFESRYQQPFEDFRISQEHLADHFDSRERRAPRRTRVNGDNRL

Compound	inhibition
COc1ccc(Cn2ccc3ccc(-c4ccc5ccn(Cc6ccccc6C)c5c4)cc32)cc1	-65%
Nn1c(SCC(=O)N2c3ccccc3Sc3ccccc32)nnc1-c1n[nH]c2c1CCC2	1.2%
CCN(CC)C(=O)CC[C@@H]1CC[C@]2(CCCN(S(=O)(=O)C3CCCCC3)C2)O1	-1.56%
COC(=O)[C@]12C[C@H](CC(=O)NCc3ccccc3)C(=O)N(Cc3ccccc3)C1=C[C@H](COCc1ccccc1)O[C@@H]2C	8.06%
Cc1[nH]c(C)c(S(=O)(=O)N2CCN(c3cccc(C(F)(F)F)c3)CC2)c1C(=O)N1CCCC1	0.67%
CCOc1ccc(Oc2c(Cl)cnn(-c3ccc(C)cc3)c2=O)cc1	-4.67%
CCN(CC)Cc1csc2ccc(Br)cc12	9.63% (active)
O=C(CN1CCCCC1)Nc1ccccc1C(=O)NC1CC1	3.56%
CCCCn1c(SCC(=O)N2CCCC2=O)nc2cc(S(N)(=O)=O)ccc21	9.56% (active)
CN(C(=O)c1cccc(NC(=O)Cc2cccc(NC(=O)C3CCCN(C(=O)C4CC4)C3)c2)c1)C1CCC1 (stereo not drawn)	0.32%
O=C(OC12CCCN(C1)/C(=C/c1ccccc1)C2)c1ccco1 (stereo not drawn)	6.33%
CCCCNC(=O)C[C@H]1C(=O)N(Cc2ccc(OC)cc2)C2=CCCC[C@@]21C(=O)OCC	4.39%
C=CCSC(CC)(CC)C(N)=O	11.9% (active)
Cc1ccc(-c2nc(C3CCCN(S(=O)(=O)c4ccc(Br)s4)C3)no2)cc1 (stereo not drawn)	0.61%
COCCCn1c(SCC(=O)Nc2ccccc2)nnc1-c1ccncc1	-0.81%
COc1ccc(S(=O)(=O)N2CCC(C(=O)NCCC(=O)Nc3ccccc3OC)CC2)cc1	0.77%
C=CC[C@@H](CC(=O)N[C@@H](CO)Cc1ccccc1)C(=O)NCCOC(=O)[C@@H](CC=C)CC(=O)OC(C)(C)C	5.69%
COc1ccc(/C=C2\N=C3CCCN3C2=O)cc1	10.5% (active)
CN(C)[C@H]1CCN(c2cccc3c2S(=O)(=O)N2CC[C@H](C2)O3)C1	1.23%
CCOc1ccccc1NC(=O)CCN1CCN(S(=O)(=O)c2ccc(OC)cc2)CC1	10.4% (active)
C=CCOc1ccc(Cl)cc1CNCCCN1CCOCC1	10.7% (active)
O=C(CN1CCN(C2CCCCC2)CC1)Nc1ccccc1N1CCCCC1	10.2% (active)

Compound	inhibition
CNC(=O)c1ccc(NC(=O)c2cccc(C(F)(F)F)c2)cc1	14.4% (active)
C#CCNC(=O)C[C@H]1C[C@@]2(C(=O)OC)C(=C[C@H](C(C)C)O[C@@H]2C2CC2)N(Cc2ccco2)C1=O	0.18%
CCOC(=O)C1CCN(C(=O)C(C)(C)NC(=O)Nc2ccc(F)c(F)c2)CC1	6.44%
O=C1c2ccccc2S(=O)(=O)N1CC(O)Cn1c2ccccc2c2ccccc21 (stereo not drawn)	15.2% (active)
CCCCC1S/C(=N/N=C/c2cccs2)NC1=O (stereo not drawn)	-0.02%
C=CCN1C(=O)[C@@H](CC(=O)NCC2CCCCC2)[C@]2(C(=O)OC)CCCCC=C12	-0.08%
CCCCNc1ccc(C(=O)Nc2cccc(C)n2)cc1[N+](=O)[O-]	16.8% (active)
COC(=O)c1ccc(CSc2nnc(N)s2)o1	-0.29%
CCOC(=O)[C@]12CCCC=C1N(CCCOC)C(=O)[C@@H]2CC(=O)N1CCOCC1	10.2% (active)
COc1ccc(NC(=O)COC(=O)CNC(=O)C2CCCCC2)cc1	0.1%
O=C(CN1CCN(S(=O)(=O)c2ccc(F)cc2)CC1)NC1CC1	-1.88%
O=C(Nc1cccc(Cl)c1)OC1CC2CC1[C@H]1CCCCN1[C@H]2Cc1ccccc1 (stereo partly drawn)	-19.3%
Cc1cc(NC(=O)CN2C(=O)NC(CC(C)C)C2=O)no1 (stereo not drawn)	10.2% (active)
O=C1Nc2ccccc2OC1CC(=O)N1CCCCCCC1 (stereo not drawn)	-0.62%
Cc1cc(C(=O)NN=C/C=C/c2ccco2)n[nH]1	-16.7%
CCOc1ccccc1NC(=O)C12CC3CC(C1)CC(c1ccc(C)cc1)(C3)C2	0.03%
C=CCNc1nc(N)c([N+](=O)[O-])c(NC2CCCCC2)n1	4.77%
O=C(CCCCCN1C(=O)C2C3C=CC(C3)C2C1=O)Nc1ccccc1 (stereo not drawn)	4.2%
CCc1c(C)nc(N2CCN(Cc3ccccc3)CC2)[nH]c1=O	-1.09%
CCc1ccccc1N(CC(=O)NCCSCc1ccco1)S(C)(=O)=O	-1.22%
O=C(NC1CCC1)c1ccc(C#CC2CC2)cn1	-0.59%
N#Cc1ccc(OC[C@@H](O)CN2CCC(C(O)(c3ccccc3)c3ccccc3)CC2)c(F)c1	0.67%

Compound	inhibition
COc1ccc(-c2cc(-c3nnc(SCc4ccc([N+](=O)[O-])cc4)n3N)[nH]n2)cc1	-0.19%
CC(C)C(NC(=O)C1CCC(C(C)(C)C)CC1)C(=O)NCCCN1CCCCC1 (stereo not drawn)	10.2% (active)
CC(=O)C1=C(O)C(=O)N(c2ccc(Br)cc2)C1c1ccc([N+](=O)[O-])cc1 (stereo not drawn)	2.17%
CN(C(=O)c1ccc(NC(=O)Cc2cccc(NC(=O)C3CCN(C(=O)c4ccccc4)CC3)c2)cc1)C1CC1	10.7% (active)
Cc1ccc(-n2c(COc3ccccc3)nnc2SCC(=O)Nc2ccc3c(c2)OCCO3)cc1	2.55%
CCOc1cc2[nH]c(=S)n(Cc3ccc(C(=O)N4CCN(C)CC4)cc3)c(=O)c2cc1OCC	-0.53%
O=C(NCc1ccccc1Cl)c1ccc2c(=O)n(CC3CCCO3)c(=S)[nH]c2c1 (stereo not drawn)	2.56%
CCc1ccccc1NC(=O)CSc1nnc(-c2cccs2)o1	-2.39%
NC(c1csc(NC(=O)Nc2cccc(C(F)(F)F)c2)n1)C1CCCCC1 (stereo not drawn)	6.49%
CCOC(=O)C1CCN(C(=O)c2cccc(S(=O)(=O)N(CC)c3ccccc3)c2)CC1	1.63%
O=C(CSc1nnc(-c2ccccn2)n1-c1ccccc1)Nc1ccc2cn[nH]c2c1	3.11%
Cc1ccc(NS(=O)(=O)c2ccc(N/N=C/c3ccccc3OCC(=O)O)c([N+](=O)[O-])c2)c(C)c1	10.8% (active)
Cc1ccc(-c2nnc(SCC(=O)Nc3ccc(Oc4ccccc4)cc3)n2Cc2ccco2)cc1	-3.01%
O=C(NC1CCCCN(Cc2cccc(C(F)(F)F)c2)C1=O)c1ccccc1I (stereo not drawn)	-1.03%
CC(=O)Cn1cnc2c(cnn2-c2ccccc2)c1=O	0.74%
Cc1ccccc1CN1CCCCC(NC(=O)c2cccc(C#N)c2)C1=O (stereo not drawn)	-2.09%
O=C(COc1ccc([N+](=O)[O-])cc1Cl)Nn1cnnc1	2.5%
CN[C@H]1C[C@H]2c3cc(N4CCOCC4)ccc3CCN2C[C@H]1[C@H](C)O	-7.18%
COCCN(C(=O)CCC(=O)Nc1nccs1)C(C(=O)NCCC(C)C)c1ccc(F)cc1 (stereo not drawn)	3.17%
N#CCC[C@H]1CC[C@]2(CCCN(Cc3ccc(Cl)cc3)C2)O1	-3.24%
C=C(C)C1CC23C(=O)C4(C(=O)c5ccccc5)C[C@@]5(C)CCC(CC2C1(C)C)(C4=O)C35OC (stereo partly drawn)	-0.5%
CC(C)CCn1cnc2c1c(=O)n(CC(=O)NC(N)=O)c(=O)n2Cc1ccccc1	2.87%

Compound	inhibition
O=C1NC2(CCCCC2)N=C1c1ccccc1	10.4% (active)
CSc1ccccc1NC(=O)Cc1ccc(Br)cc1	3.58%
COc1ccc(CCNC(=O)CSc2nc3c([nH]2)c(=O)n(C)c(=O)n3C)cc1	-0.19%
COc1ccc(C(=O)OCC(=O)Nc2ccc3[nH]c(=O)[nH]c3c2)c(OC)c1OC	4.24%
O=C(NCCC1=CCCCC1)C1CCN(S(=O)(=O)c2ccc(Cl)s2)CC1	-0.14%
CCOc1ccc(NC(=O)[C@H](C)NC(=O)C2CC(=O)N(c3ccc(OC)cc3)C2)cc1 (stereo partly drawn)	9.63% (active)
O=C(CSc1ccccc1)Nc1cccc(S(=O)(=O)N2CCCCC2)c1	5.78%
C=CCN(c1ccc(C(N)=O)cc1)S(C)(=O)=O	2.1%
O=C(CSc1ncn[nH]1)Nc1ccnc2ccccc12	0.33%
CC(C)CCSc1ncnc2c1oc1nc3c(cc12)COC(C)(C)C3	10.6% (active)
CN(C)c1ccc(/C=C2\NC(=S)N(Cc3ccccc3)C2=O)cc1	-48.2%
CC(=O)c1c(C)[nH]c(C(=O)OCC(=O)Nc2cc(S(=O)(=O)N3CCCCC3)ccc2C)c1C	11.4% (active)
O=C(c1cccc(N2CCCC2=O)c1)N1CCOCC1	-4.42%
Nc1[nH]c(/C=C2/CCCCC2n2[nH]c(=O)n(-c3ccccc3)c2=O)c(Cc2ccccc2)[n+]1Cc1ccccc1 (stereo not drawn)	-3.57%
C[C@@H]1CN([C@@H](C)CO)C(=O)c2cccc(NC(=O)Nc3cccc4ccccc34)c2O[C@H]1CN(C)S(=O)(=O)c1ccccc1F	-11.6%
COC(=O)[C@]12C[C@H](CC(=O)N3CCN(C(=O)C4CC4)CC3)C(=O)N(CCC3=CCCCC3)C1=C[C@H](C(C)C)O[C@@H]2C1CC1	-0.79%
CSc1nccc(NC(=O)c2ccc(C(C)(C)C)cc2)n1	7.02%
O=S1(=O)c2c(cccc2N2CCSCC2)Oc2ccccc2CN1Cc1cn(Cc2ccc(F)cc2)nn1	-5.24%
COC(=O)[C@]12C[C@H](CC(=O)NCC34CC5CC(CC(C5)C3)C4)C(=O)N(Cc3ccc(Cl)cc3Cl)C1=C[C@H](COCc1ccccc1)O[C@@H]2C	-0.03%
COC(=O)[C@]12C[C@H](CC(=O)N3CCOCC3)C(=O)N(Cc3ccc(Cl)cc3Cl)C1=C[C@H](C(C)C)O[C@@H]2C1CC1	-1.21%
CCC(=O)Nc1ccc(S(=O)(=O)NCC2CCCO2)cc1 (stereo not drawn)	3.4%
COCCCNC(=O)C1CC(=O)N(CCc2ccccc2)C1 (stereo not drawn)	7.12%
